CtBP-E1A inh = qHTS Assay for Inhibitors of the CtBP/E1A Interaction; AlphaScreen GST-E1A/His-CtBP binding, 1536-well; active compounds read low; actives 0.49% (n = 340,000); CtBP / adenovirus E1A interaction (AlphaScreen); AID 651724, 2012; activity change, % (no concentration beside the values); in the data active = activity change below about -65%; inconclusive = mostly about -30% to -63%
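Steps: dispense buffer (Tris pH 8.0, NaCl 300 mM, TCEP 1 mM, BSA, Tween 20); add 5X protein mix (GST-E1A, His-CtBP, 125 nM each); pin 23 nL compound; 2 h at 37 °C, dark; add 5X beads (50 ug/mL); 1 h; read.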
JMJD2A Tudor inh = qHTS Assay for Inhibitors of JMJD2A-Tudor Domain; Potency, µM (doses to about 114 µM), most hits filed as inhibitors; Lysine-specific demethylase 4A (Homo sapiens), O75164; AID 504339, 2011; AlphaScreen JMJD2A-Tudor / H3K4me3 peptide binding; actives 4.4% (n = 390,000); also: nearly all actives have a fitted effect of over 50% in size
BAZ2B inh = qHTS Assay for Inhibitors of BAZ2B; Potency, µM (titrated, usually from 114 µM), usual class: inhibitors; AlphaScreen BAZ2B-H3K14Ac peptide displacement; actives 4.4% (n = 360,000); AID 504333, 2011; also: nearly all actives have a fitted effect of over 60% in size
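BAZ2B (50 nM) with biotin-H3(5-23)K14Ac peptide (50 nM) in PBS pH 7.4, 0.01% Tween-20, preformed 30 min, then compound 30 min at room temperature; top concentration 110uM. AlphaScreen streptavidin donor/nickel chelate acceptor beads (10 ug/mL final), 20 min dark, signal read.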
HP1b binding inh = HTS for Inhibitors of HP1-beta Chromodomain Interactions with Methylated Histone Tails; AlphaScreen HP1-beta / biotin-H3K9me3 peptide binding; actives 0.56% (n = 390,000); Potency, µM (top dose mostly 114 µM), usual class: inhibitors; Chromobox protein homolog 1 (Homo sapiens), P83916; also: nearly all actives have a fitted effect of over 70% in size
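HP1-beta protein (50 nM final) preincubated 30 min at room temperature with biotinylated H3(1-18)K9me3 peptide (50 nM) in PBS pH 7.4, 0.01% Tween-20, then compound added for 30 min. AlphaScreen streptavidin donor/nickel chelate acceptor beads (10 ug/mL final), 30 min dark, luminescence read.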
Six1-Eya2 blk = qHTS Assay for Inhibitors of the Six1/Eya2 Interaction; Homeobox protein SIX1 (Homo sapiens) + Protein phosphatase EYA2 (Homo sapiens), …; AlphaScreen GST-Six1/His-Eya2 binding, biochemical; active compounds read low; activity change, % (concentration not given with the values); actives 0.56% (n = 360,000); in the data active = activity change below about -65%; inconclusive = mostly about -30% to -63%
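Compounds are tested against tagged Six1 and Eya2 proteins bridged by glutathione donor and nickel acceptor beads; after a one-hour incubation at 37 °C without light, AlphaScreen emission is recorded.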
TDP1 block = qHTS Assay for Inhibitors of Tyrosyl-DNA Phosphodiesterase (TDP1). Tyrosyl-DNA phosphodiesterase 1 (Homo sapiens), Q9NUW8. recombinant TDP1, AlphaScreen DNA substrate cleavage. Potency, µM (doses to about 130 µM), usual class: inhibitors. actives 0.28% (n = 350,000). AID 485290, 2010; also: nearly all actives have a fitted effect of over 40% in size
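Here, a 5' biotin and 3' phosphotyrosine-FITC DNA oligonucleotide reports Tdp1 activity: intact substrate bridges AlphaScreen beads, while cleavage leaves a 3' phosphate and drops signal. All incubations at room temperature.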
Hits are given with their value; - = inactive; ? = inconclusive; . = no result given; [ ] = remark or other dose. Sampled rows, rich in hits. Any-hit rate of the full collection: about 5.3%. Unless noted, calls follow the shape of the dose curve; as a rule, active = well fitted inhibition curve with a large enough effect; inconclusive = small, poorly fitted or top-dose-only effect; inactive = no such curve, though single readings can be large or run the other way.

SMILES	CtBP-E1A inh	JMJD2A Tudor inh	BAZ2B inh	HP1b binding inh	Six1-Eya2 blk	TDP1 block
Cc1oc2c(c1C(=O)Nc1cccc(Br)c1)C1=NCCN1C=N2	.	-	-	-	.	-
CCOc1cccc(=O)c2c(C)n(C)c(C)c12	-	?	56µM	-	-	-
CCn1c(CN2CCC(C)CC2)nc2cc(NC(=O)c3ccc([N+](=O)[O-])cc3)ccc21	.	-	-	-	.	-
CCOC(=O)/C(=N/Nc1ccc(OC)cc1)N1CCCc2ccccc21	-	?	28µM	71µM	?	-
O=C(Nc1nnc(-c2ccc(Cl)cc2)o1)c1cccc(N2C(=O)CCC2=O)c1	?	?	79µM	-	-	-
N#C/C(=C/c1ccc(N2CCCC2)c([N+](=O)[O-])c1)c1nc2ccccc2[nH]1	-	-	-	-	-	-
O=C(O)CCN1C(=O)/C(=C2\C(=O)N(Cc3ccccc3Cl)c3ccccc32)SC1=S	.	.	7.9µM	.	.	.
C/C(=N\Nc1ccc(C(=O)O)cc1)c1ccc(Br)cc1	.	71µM	50µM	?	-	.
CCOC(=O)c1ccc(-n2c(N)c(C(=O)NCc3ccco3)sc2=S)cc1	-	25.1µM	39.8µM	15.8µM	-	-
Nc1nc(N)nc(-c2cc([N+](=O)[O-])ccc2O)n1	-	?	-	-	-	56.2µM
CC(O)[C@@H]1NC(=O)[C@H](CCCN)NC(=O)[C@@H](Cc2c[nH]c3ccccc23)NC(=O)[C@H](Cc2ccc(O)cc2)NC(=O)[C@@H](NC(=O)[C@H](N)Cc2ccccc2)CSSC(C)(C)C(C(=O)N[C@H](C(N)=O)[C@@H](C)O)NC1=O (stereo partly specified)	.	.	.	.	.	-
Cc1cc(C(=O)Nc2nc3ccc(Cl)cc3s2)nn1C	-	25.1µM	-	-	-	.
CCCCC/C=C\C/C=C\C/C=C\C=C\C(O)CCCC(=O)O (stereo unspecified)	.	.	.	.	.	-
Cc1ccc(C(=O)NCCn2cc(SCC(=O)Nc3cc(C)on3)c3ccccc32)cc1	-	-	-	-	-	-
C=CCN1C(=O)/C(=C\c2cccs2)C(C(=O)OC)=C1C	-	?	40µM	?	-	-
CC(C)CO/N=C1/C[C@@H](O)[C@@H](O)[C@@H]2[C@H]3C(=O)N(c4ccc(F)cc4F)C(=O)[C@@H]3CC[C@H]12	.	.	.	.	.	-[21 µM]
O=C(Nc1ccc(S(=O)(=O)Nc2ncccn2)cc1)c1cccc(Cl)c1	.	-	-	-	.	-
COCCNCC(=O)N1c2ccccc2Sc2ccccc21	-	?	?	-	-	-
COc1ccccc1CCNC(=O)C(=O)NCC(c1cccnc1)N1CCN(c2ccccc2)CC1 (stereo unspecified)	.	-	-	-	.	-
CCc1nn(CC(=O)NC(C)C)c(=O)c2cc3cc(F)ccc3n12	.	-	-	-	.	-
Cc1nc2ccn(Cc3cccs3)c(=O)c2cc1C(=O)Nc1ccccc1	.	-	-	-	.	-
O=C(O)CNC(=O)CC1S/C(=N/N=C2\CSC(=O)N2)NC1=O (stereo unspecified)	.	7.1µM	6.3µM	-	-93	-
CCOc1cc(CNc2ccc3c(c2)CCC3)ccc1O	-	79.4µM	-	-	-	-
COc1ccc(NC(=O)CN(c2cc(C)cc(C)c2)S(=O)(=O)c2c(C)noc2C)cc1Cl	.	-	.	-	.	-
FC(F)(F)c1ccc(Cl)c(-n2c(-c3ccco3)n[nH]c2=S)c1	-	?	-	-	-	.
CC(=O)c1cc2c(cc1NC(=O)CN1CCCCC1C)OCO2 (stereo unspecified)	-	20µM	79µM	?	-	-
Cc1cc(C)n2nc(SCC(=O)Nc3cc(Cl)ccc3C)nc2n1	.	-	-	-	.	-
COc1ccc(/C=N/NC(=O)CN2CCCCCCC2)c(C)c1C	-	5µM	56µM	?	-	.

Screening data from PubChem.
